We go through 40 compounds from PubChem BioAssay (Tox21).

The structures appear in SMILES notation. Where “and” joins values, the source holds several entries; their conditions need not be identical. Equal values may be shown once. Inconclusive results are not listed. Unmarked numbers belong to inactive results. Calls of active or inactive are those of the source. Calls come from the whole dose curve; as a rule, active = well fitted cell-killing curve with a large enough effect in the repeat runs; inconclusive = weak or mixed curves, or effect the other way; inactive = no such curve, though single readings can be large or run the other way. Positions of bridges follow the written chain, without caps; N, C: chain ends. Residues, ends and D or L forms follow the SMILES beside them.
% is set by controls: 0 for no effect and ±100 for the full control effect; potency is the fitted concentration of half-maximal effect.

The test can be described thus: qHTS assay for identifying genotoxic compounds that show differential cytotoxicity against isogenic chicken DT40 cell lines with known DNA damage response pathways - wild type cell line (AID 743012). Note: nearly all actives have a fitted effect of over 60% in size. The note with it: DT40 wild type chicken cells viability, CellTiter-Glo, 40 h; series mostly up to 68.4 µM; activity change, negative = cytotoxicity: at the top concentration. The text has this:
U.S. Tox21 Program National Center for Advancing Translational Sciences [NCATS] NIH Chemical Genomics Center [NCGC] U.S. Environmental Protection Agency [EPA] National Institutes of Environmental Health Sciences [NIEHS] National Toxicology Program [NTP] U.S. Food and Drug Administration [FDA] Tox21 Assay Overview: DNA repair pathways play a critical role in cellular homeostasis by repairing DNA damage induced by endogenous processes and xenobiotics. Isogenic chicken DT40 cell lines deficient in different DNA repair pathways can be used to identify genotoxic compounds and aid in characterizing the nature of the DNA damage induced. Two DNA repair-deficient cell lines with disrupted genes, Rad54/Ku70 or Rev3, were used to screen the Tox21 10K compound library. Possible genotoxicity was based on the presence of a significant increase in cytotoxicity in one or more of the DNA repair-deficient cell lines compared to that observed in the parental DNA repair-proficient cell line. CellTiter Glo viability assay (Promega, Madison, WI) was used to measure cell viability in these cells after compound treatment. This assay includes the data from the wild type cell line.
Tox21 Assay Protocol Summary: 300 DT40 wild type cells in 5 uL/well were dispensed into white, solid-bottom 1536-well plates using a Multidrop Combi (ThermoFisher Scientific, Waltham, MA) dispenser. After the assay plates were incubated at 37 C/5% CO2 for approximately 0.5 hour, 23 nL of compounds dissolved in DMSO, positive controls or DMSO only was transferred into the assay plate by a pintool work station (Kalypsys, San Diego, CA). The assay plates were incubated at 37 C/5% CO2 for 40 hours. After 5 uL per well of CellTiter-Glo reagent was added into each well of the assay plates, the plates were incubated for 30 min at room temperature and the luminescence intensity of the plates was measured using a ViewLux (PerkinElmer, Shelton, CT) plate reader.
In general terms: qHTS replaces the single test concentration by a dilution series.
In the case of `CCN(CC)CCOc1ccccc1OC`, the “activity change, negative = cytotoxicity” value is -24.7%.
Turning to `CCCCCc1ccc(C)cc1O`, the “activity change, negative = cytotoxicity” value is -13.6%.
The same measure, in the same setting: under `CC1CS(=O)(=O)CCN1/N=C/c1ccc([N+](=O)[O-])o1` (stereo not given) stands 13% [at 31.4 µM].
Same read-out and setting: in the case of `O=C(O)c1ccc(OCCn2ccnc2)cc1` it was 13.5%; in that of `CCOC(=O)c1c[nH]c2cc(OCC(C)C)c(OCC(C)C)cc2c1=O`, 15.5%.
For the compound `CN1c2cc(O)c(N=NC(N)=O)cc2CC1S(=O)(=O)O` (stereo not given), the “activity change, negative = cytotoxicity” value is 16.1%.
Turning to `CCCCCC(O)/C=C/C=O` (stereo not given), the “activity change, negative = cytotoxicity” value is -3.76%.
On the same count and under the same terms, in the case of `CO/N=C(\C(=O)N[C@@H]1C(=O)N2C(C(=O)O)=C(CSc3nnnn3C)CS[C@H]12)c1csc(N)n1` it was 16.8%.
Same read-out and setting: in the case of `CC(=O)N[C@@H]([C@@H](O)[C@H](O)[C@H](O)CO)[C@@H](O)CC(=O)C(=O)O` it was 3.06%; in that of `CCCCCCCCCCCCCCCC(=O)O[C@@H]1CC(C)=C(/C=C/C(C)=C/C=C/C(C)=C/C=C/C=C(C)/C=C/C=C(C)/C=C/C2=C(C)C[C@@H](OC(=O)CCCCCCCCCCCCCCC)CC2(C)C)C(C)(C)C1`, 1.76%.
On the same count and under the same terms, in the case of `CO[C@@]1(NC(=O)C2SC(=C(C(N)=O)C(=O)O)S2)C(=O)N2C(C(=O)O)=C(CSc3nnnn3C)CS[C@@H]21` (stereo not given in full) it was 12.4% [at 31.4 µM].
Take `S=C1SCN(Cc2ccccc2)CN1Cc1ccccc1`: the Potency is 10.6 µM (active).
With `CC(CN1c2ccccc2Sc2ccc(S(=O)(=O)N(C)C)cc21)N(C)C` (stereo not given), the Potency was 11.9 µM (active).
As for `NCCCC[C@H](NC(=O)[C@@H]1CCCN1C(=O)[C@@H]1CSSC[C@H](NC(=O)CNC(=O)CNC(=O)CN)C(=O)N[C@@H](Cc2ccc(O)cc2)C(=O)N[C@@H](Cc2ccccc2)C(=O)N[C@@H](CCC(N)=O)C(=O)N[C@@H](CC(N)=O)C(=O)N1)C(=O)NCC(N)=O` (H-GGGCYFQNCPKG-NH2; disulfide 4-9), the “activity change, negative = cytotoxicity” value was -0.181%.
As for `C#C[C@]1(O)CC[C@H]2[C@@H]3CCC4=CC(=O)CC[C@@H]4[C@H]3C(=C)C[C@@]21CC`, the Potency is 29.8 µM (active).
For `COc1ccc(C[C@@H](C)NC[C@H](O)c2ccc(O)c(NC=O)c2)cc1`, the Potency was 29.8 µM (active).
Same read-out and setting: in the case of `CC(C)N1CCN(c2ccc(OC[C@H]3CO[C@](Cn4cncn4)(c4ccc(Cl)cc4Cl)O3)cc2)CC1` it was 4.52 µM (active).
With `CCC(c1ccccc1)c1noc(CCN(CC)CC)n1` (stereo not given), the Potency was 23.7 µM (active).
Consider `CCCCC/C=C\C/C=C\C/C=C\CCCCC(=O)O`, for which the “activity change, negative = cytotoxicity” value was 2.62%.
Take `O=c1[nH]cnc2[nH]cc(CN3CCCCC3)c12`: the “activity change, negative = cytotoxicity” value is 8.14%.
As to `CC(=O)O[C@H]1C[C@@H]2CC[C@@H]3[C@H](CC[C@@]4(C)[C@H]3C[C@H](N3CC[N+](C)(C)CC3)[C@@H]4OC(C)=O)[C@@]2(C)C[C@@H]1N1CC[N+](C)(C)CC1`, the “activity change, negative = cytotoxicity” value is 1.45%.
The same measure, in the same setting: under `CC(C)[C@@H]1CC[C@@H](C)C[C@H]1OC(=O)c1ccccc1O` stands 12.1%; under `CC(=O)O[C@]1(C(C)=O)CC[C@H]2[C@@H]3CCC4=CC(=O)CC[C@]4(C)[C@@]3(F)[C@@H](O)C[C@@]21C`, 6.29%.
Still for that read-out and setting: in the case of `CC(=O)Oc1cccc(C(=O)O)c1OC(C)=O` it was 2.79%.
Turning to `CN1[C@@H]2CC[C@H]1CC(OC(c1ccccc1)c1ccccc1)C2` (stereo not given in full), the Potency was 5.31 µM (active) and 13.3 µM (active) and 6.68 µM (active).
Regarding `O=C(COc1ccc(Cl)cc1)OCCNC12CC3CC(CC(C3)C1)C2`, the “activity change, negative = cytotoxicity” value is -13.5%.
`O=C(O)CO.[NH2-].[NH2-].[Pt+2]`: the “activity change, negative = cytotoxicity” value was 17.3%.
Still for that read-out and setting: under `Cc1c(Cl)cccc1Nc1ncccc1C(=O)O` stands 6.92%; under `O=C(O)[C@H]1/C(=C/CO)O[C@@H]2CC(=O)N21`, 7.8%; under `CS(=O)(=O)Nc1cc2occ(NC=O)c(=O)c2cc1Oc1ccccc1`, 9.5%.
In the case of `CC[C@@H](C(=O)[C@@H](C)[C@@H](O)[C@H](C)[C@@H]1O[C@@H]([C@@H](CC)C(=O)O)CC[C@@H]1C)[C@H]1O[C@]2(C=C[C@@H](O)[C@]3(CC[C@@](C)([C@H]4CC[C@](O)(CC)[C@H](C)O4)O3)O2)[C@H](C)C[C@@H]1C`, the Potency was 1.5 µM (active).
For `COc1cc(C[C@@H]2NCCc3cc(O)c(O)cc32)cc(OC)c1OC`, the “activity change, negative = cytotoxicity” value was -21.6%.
Take `CCCCCCC(=O)O[C@H]1CC[C@H]2[C@@H]3CCc4cc(O)ccc4[C@H]3CC[C@]12C`: the “activity change, negative = cytotoxicity” value was -14.2%.
For the compound `CN1CCN(C2=Nc3ccccc3Cc3ccccc32)CC1`, the Potency is 26.6 µM (active).
The same measure, in the same setting: in the case of `CCCCC(=O)OCC(=O)[C@]1(O)Cc2c(O)c3c(c(O)c2[C@@H](O[C@H]2C[C@H](NC(=O)C(F)(F)F)[C@H](O)[C@H](C)O2)C1)C(=O)c1c(OC)cccc1C3=O` it was 1.5 µM (active).
Consider `CC1(C)S[C@@H]2[C@H](NC(=O)[C@H](N)c3ccccc3)C(=O)N2[C@H]1C(=O)OCOC(=O)[C@@H]1N2C(=O)C[C@H]2S(=O)(=O)C1(C)C`, for which the “activity change, negative = cytotoxicity” value is 0.371%.
For the compound `CCCCC(=O)N(Cc1ccc(-c2ccccc2-c2nn[nH]n2)cc1)[C@@H](C(=O)O)C(C)C`, the “activity change, negative = cytotoxicity” value was 7.69%.
Still for that read-out and setting: in the case of `COC(F)(F)C(Cl)Cl` it was -0.0134%; in that of `CO[C@H]1C[C@H](O[C@H]2[C@H](C)[C@@H](O[C@@H]3O[C@H](C)C[C@H](N(C)C)[C@H]3OC(C)=O)[C@@H](C)C[C@]3(CO3)C(=O)[C@H](C)[C@@H](OC(C)=O)[C@@H](C)[C@@H](C)OC(=O)[C@@H]2C)O[C@@H](C)[C@@H]1OC(C)=O`, 3.36% [at 31.4 µM].
For `CCOc1ccc(N=Nc2ccc(N)cc2N)cc1`, the Potency was 23.7 µM (active).
